Our source for the outcome values is PubChem BioAssay AID1117361 (Southern Research Institute, 2015).

Screen size: about 3,600 compounds; about 900 (25%) were called active. No rule for the calls is given here. These entries were drawn from the full list. Entries with a potency or affinity are not part of this list.

The target in this experiment is Protein Tat (Human immunodeficiency virus type 1 group M subtype B (isolate HXB2)) (UniProt P04608). Nature of the experiment: inhibitors of Tat binding to TAR RNA, dose response, counter-screen for Vif-APOBEC3G degradation inhibitor project, biochemical, fluorescence polarization, FAM-labeled TAR RNA (AID 1117361). The following applies: outcome: dose series up to 100 µM unless noted; series mostly up to 100 µM.
Take `O=C1CN(C(=O)COC(=O)CCSc2ccccc2Cl)c2ccccc2N1`: the compound was called inactive. In the case of `Cc1ccc(-c2nnc(SCC(=O)N3CC(C)CC(C)C3)o2)cc1C` (stereo unspecified), the call was inactive. The result for `Cc1ccc(-n2nnc3c(=O)n(CC(=O)c4ccccc4)cnc32)cc1` reads “inactive”; that for `Cn1c(=O)c2c(nc(NCCc3ccccc3)n2Cc2ccccc2)n(C)c1=O`, “inactive”; that for `CC(=O)c1ccc(N2CCN(C(=O)C3CCC3)CC2)cc1`, “inactive”.

Regarding `CC1(C)CC(=O)C2=C(C1)NCN(Cc1ccc3c(c1)OCO3)C2`, the compound was classed as inactive.

Take `COC(=O)c1cccc(NC(=O)c2ccc3c(c2)C(=O)N(CC2CCCO2)C3=O)c1` (stereo unspecified): the call was inactive. For `O=c1[nH]c2ccc(NS(=O)(=O)c3ccc(F)c(Cl)c3)cc2[nH]1`, the compound was called inactive. Take `O=C(O)c1cccc2c1Oc1ccccc1S2(=O)=O`: the call was inactive.

As for `CCN1CNC(=S)N(CCc2ccccc2)C1`, the compound was classed as inactive. Turning to `CCOc1ccc2nc(Cl)c(C3CC(c4ccccc4)=NN3C(=O)c3cccs3)cc2c1` (stereo unspecified), the compound was classed as inactive.

Regarding `O=C(NCCC1CCCCN1S(=O)(=O)c1ccc(F)cc1)C(=O)NCc1ccccn1` (stereo unspecified), the call was inactive. Regarding `CC(C(=O)N1CCCCC1)n1ncn2cccc2c1=O` (stereo unspecified), the compound was classed as inactive. Turning to `CCOc1ccc(N(CC(=O)N2CCC(Cc3ccccc3)CC2)S(C)(=O)=O)cc1`, the call was inactive.

For `OCCN1CCN(CC(O)COc2ccc3ccccc3c2)CC1` (stereo unspecified), the result was inactive. Regarding `C#CC[N+]1(CC#Cc2ccccc2)CCCC1`, the call was inactive.

`CC1(C(=O)O)Cc2ccccc2C(=O)O1` (stereo unspecified): the outcome was inactive. The entry for `CC12CCC(C(=O)Nc3cc(F)ccc3F)(CC1=O)C2(C)C` (stereo unspecified) is “inactive”; for `CC1(C)CC(=O)C(N=Nc2ccc(Br)cc2)=C(O)C1` it is “inactive”; for `O=C(c1ccc(S(=O)(=O)N2CCOCC2)cc1)N1CCN(c2cccc(Cl)c2)CC1` it is “inactive”.

As to `CN(C)CCCN(CCCN(C)C)C(=S)Nc1ccc(S(=O)(=O)N2CCOCC2)cc1`, the compound was called inactive. In the case of `COCc1nnc(NC(=O)c2ccc(S(=O)(=O)N(C)C3CCCCC3)cc2)o1`, the call was inactive.

With `O=C(c1ccccc1S(=O)(=O)NCc1ccccc1)N1CCCC1`, the outcome was inactive. As for `C=CCn1c(Sc2nc(C)cs2)nc2c1c(=O)[nH]c(=O)n2C`, the compound was called inactive. The result for `O=C(NCc1cccnc1)C1c2ccccc2C(=O)N1C1CCCC1` (stereo unspecified) reads “inactive”. For the compound `NNc1ccc([N+](=O)[O-])c2[nH][nH]c(=O)c12`, the result was inactive. The result for `CCCNC(=O)c1ccccc1NC(=O)c1ccc(CSc2ccccc2)cc1` reads “inactive”. As for `COc1ccc(-c2cc(C)nc(SCC(=O)c3cccc([N+](=O)[O-])c3)n2)cc1`, the call was inactive. Regarding `C=C1C(=O)C2=CC1CCC(=O)C1(C)CCC(OC(C)=O)C(C)(C)C1CC2O` (stereo unspecified), the outcome was inactive.

As to `CCn1c(SCC(=O)n2nc(C)cc2C)nnc1-c1ccc2c(c1)OCO2`, the result was inactive. The entry for `O=C(Nc1ccc(Br)cn1)C1CCN(S(=O)(=O)c2cccs2)CC1` is “inactive”; for `O=C(/C=C/c1cccs1)N1CCN(c2ccc(O)cc2)CC1` it is “inactive”. `Cc1ccc(Nc2nc3nonc3nc2N(C)C)cc1`: the compound was called inactive. The entry for `CCc1nc2ccc(Cc3ccc4nc(CC)[nH]c4c3)cc2[nH]1` is “inactive”; for `Cc1ccc(S(=O)(=O)N(CC(=O)N/N=C/c2cccc3c2OCCO3)c2ccccc2F)cc1` it is “inactive”. The result for `COCC(=O)Nc1nnc(COc2ccccc2)s1` reads “inactive”. The result for `N#Cc1ccccc1NC(=O)COC(=O)c1ccc(S(=O)(=O)N2CCCC2)cc1` reads “inactive”; that for `Cc1ccc(-n2c(Cc3cccn3C)nnc2SCC(=O)Nc2nnc(C)s2)cc1`, “inactive”; that for `Cn1cnnc1SCC(=O)Nc1ccccc1C(=O)NC1CC1`, “inactive”. As for `O=C(NC(=O)N1CCN(c2ccc([N+](=O)[O-])cn2)CC1)c1c(Cl)cccc1Cl`, the outcome was inactive. Take `CC1CC(C)CN(S(=O)(=O)c2ccc(NC(=O)c3ccc(=O)[nH]c3)cc2)C1` (stereo unspecified): the call was inactive. The entry for `COc1ccc(-n2ncc3c(NCc4ccccn4)ncnc32)cc1` is “inactive”; for `CC(=O)Nc1ccc(S(=O)(=O)N2CCN(Cc3ccccn3)CC2)cc1` it is “inactive”; for `COc1ccc(S(=O)(=O)N(CCc2ccccc2)CC(=O)NC(C)C)cc1` it is “inactive”. Regarding `O=C(Cn1c(=O)oc2ccccc21)N1CCN(S(=O)(=O)c2ccccc2)CC1`, the result was inactive. The entry for `CCOC(=O)N1CCN(c2c(NCc3ccccc3Cl)c(=O)c2=O)CC1` is “inactive”; for `CC(C)(C)OC(=O)N1CCN(c2ccc([N+](=O)[O-])cc2)CC1` it is “inactive”; for `CC(C)(C)C(=O)O/N=C(\N)c1c(Cl)cccc1Cl` it is “inactive”. With `C=CCc1ccc(OCCOCCNCCCC)c(OC)c1`, the compound was classed as inactive. As to `Cn1c(=O)c2c(nc(CN3CCOCC3)n2CCN2CCOCC2)n(C)c1=O`, the result was inactive. The result for `O=C(CSc1nc(-c2ccccc2)cc(C(F)(F)F)n1)c1cccc([N+](=O)[O-])c1` reads “inactive”; that for `COc1ccc(CCNC(=O)CSc2nc(-c3ccco3)cc(C(F)(F)F)n2)cc1`, “inactive”. With `Cc1c(F)cccc1NC(=O)CCCCCC1NC(=O)NC1C` (stereo unspecified), the compound was called inactive. The entry for `Cc1ccc(S(=O)(=O)C(F)(F)F)cc1NC(=O)c1cccnc1` is “inactive”. As to `COc1cc([N+](=O)[O-])ccc1NC(=O)Oc1ccc(NC(C)=O)cc1`, the outcome was inactive. For the compound `O=c1cc(-c2ccc(O)c(O)c2)oc2cc(O)c(C3OC(CO)C(O)C(O)C3O)c(O)c12` (stereo unspecified), the outcome was inactive. As to `CC1C(=O)N2CCCc3cc(NC(=O)C(=O)NCc4cccnc4)cc1c32` (stereo unspecified), the outcome was inactive. Turning to `COc1cc(C2Nc3ccccc3C(=O)N2c2ccccc2)ccc1O` (stereo unspecified), the result was inactive. The result for `Clc1ccc(-c2nc3cnccn3c2Nc2ccc3c(c2)OCO3)cc1` reads “inactive”. With `COc1cccc(-c2cc(C(=O)Nc3c(C)n(C)n(-c4ccccc4)c3=O)no2)c1`, the compound was classed as inactive. As to `CC[n+]1ccc(C)c2cc(S(=O)C(F)(F)F)ccc21` (stereo unspecified), the call was inactive. The entry for `COc1ccc(CNC(=O)c2ccc(NC(=O)C3CCCO3)cc2)cc1` (stereo unspecified) is “inactive”. Consider `COc1ccc(C(=O)Nc2nncs2)cc1S(=O)(=O)N1CC(c2ccccc2)CC1=O` (stereo unspecified), for which the outcome was inactive. Take `COC(=O)C(C(=O)Nc1ccc(OC)cc1)C1CCCCCC1` (stereo unspecified): the compound was classed as inactive. Turning to `COCCn1nnnc1C(c1cccs1)N1CCN(c2cc(C)ccc2C)CC1` (stereo unspecified), the call was inactive.

On to `Cc1ccc(C(=O)OC2CCS(=O)(=O)c3sccc32)cc1` (stereo unspecified), for which the compound was called inactive. For the compound `COC(=O)c1ccc(NC(=O)CN2CCCC2)cc1`, the outcome was inactive. The entry for `COC(=O)Cc1ccc(NC(=S)NNC(=O)C2CC2)cc1` is “inactive”; for `CCc1nnc(NC(=O)CSc2nnc(Cc3ccccc3)o2)s1` it is “inactive”. The result for `COC(=O)c1c(NC(=O)CSc2nnc(CNc3ccc(Cl)cc3)o2)sc(C)c1C` reads “inactive”; that for `CCOC(=O)C1=C(Cn2cnc3ccccc32)NC(=O)NC1c1ccc(OC)cc1` (stereo unspecified), “inactive”; that for `Cc1ccc(C(=O)Oc2ccc(C(=O)COC(=O)c3cnccn3)cc2)cc1`, “inactive”. As to `Cc1ccccc1N1CCN(Cc2c[nH]c3ccccc23)CC1`, the outcome is “inactive [at 50 µM]”. The result for `CSc1ccc(/C=N/n2c(C3CCCCC3)n[nH]c2=S)cc1` reads “inactive”; that for `Cc1nc(C)c(C(=O)Nc2nc3c(C)cccc3s2)o1`, “inactive”; that for `Clc1ccc(Sc2cc(N3CCOCC3)nc(-c3ccccc3)n2)cc1`, “inactive”. `O=C(NC1=NCCS1)C1CC2CCC1C2` (stereo unspecified): the call was inactive. The result for `NC(=O)COC(=O)c1ccc(Oc2ccccc2)cc1` reads “inactive”; that for `CCOc1ccc2nc(NC(=O)CCn3cccc3)sc2c1`, “inactive”. The result for `COc1ccc(OC)c(S(=O)(=O)N2CCN(C)CC2)c1` reads “inactive”; that for `CCOC(=O)N1CCN(C(=O)c2cc3c(s2)-c2ccccc2OC3)CC1`, “inactive”; that for `O=C1N(c2ccccc2)C2CS(=O)(=O)CC2N1c1ccc(Cl)c(Cl)c1` (stereo unspecified), “inactive”.

As to `COc1cccc(OC)c1C(=O)n1nc(C)cc1C`, the compound was classed as inactive.

Regarding `Cc1cc(S(=O)(=O)n2ccnc2)c(Cl)cc1Cl`, the result was inactive. `O=C(Cc1ccccn1)c1ccncc1`: the outcome was inactive. Turning to `Cc1ccc(N=Nc2ccc(O)c(/C=N\NC(=O)c3ccc(N)cc3)c2)cc1C`, the compound was classed as inactive. The result for `O=C(N/N=C/c1cccnc1)c1cc(O)c(O)c(O)c1` reads “inactive”. The entry for `CCC(Sc1nc(N)c(NC(=O)c2ccc(OC)c(OC)c2)c(=O)[nH]1)C(=O)OC` (stereo unspecified) is “inactive”. As for `S=C(Nc1ccc(Oc2ccccc2)cc1)NC1CCCCC1`, the compound was called inactive.

Turning to `CCCCCCc1nc2c(=O)[nH]c3ccccc3c2o1`, the call was inactive. In the case of `CCOC(=O)COn1c(=O)c(-c2ccc(Cl)cc2)[n+]([O-])c2ccccc21`, the result was inactive. The entry for `COc1ccccc1OCC(=O)NCC1CCCN(Cc2cnn(C(C)C)c2)C1` (stereo unspecified) is “inactive”.

Turning to `CCC(C)c1c(O)nc(SCC(=O)N2CCOCC2)[nH]c1=O` (stereo unspecified), the compound was classed as inactive. The result for `CC1(C)CCC(=O)c2ccccc21` reads “inactive”; that for `O=C(Oc1ccccc1)c1cccc2cccnc12`, “inactive”. The result for `CC(C)Cn1c(CCC(=O)O)ccc1-c1cccs1` reads “inactive”. As to `O=C(O)CCC(=O)N(Cc1cccs1)Cc1cccs1`, the compound was classed as inactive. Consider `CCc1ccc(-c2nc(SCC(=O)NC3CCS(=O)(=O)C3)n[nH]2)cc1` (stereo unspecified), for which the call was inactive.

With `O=C(CNC(=O)Cn1cnc2sc3c(c2c1=O)CCCC3)NCc1ccccn1`, the result was inactive. On to `Cc1cc(NC(=O)c2cncc(Br)c2)no1`, for which the compound was called inactive. Take `O=C1c2ccccc2C(=O)N1OCCOCCOCCBr`: the result was inactive.

On to `O=C1CCC(CCC(=O)N2CCCC(C(=O)c3ccc4c5c(cccc35)CC4)C2)=NN1` (stereo unspecified), for which the call was inactive. The entry for `Cc1ccc(OCc2ccc(C(=O)NN)o2)cc1C` is “inactive”; for `CN(C)C(=O)c1ccc(COc2ccccc2Br)o1` it is “inactive”. As for `CCOC(=O)c1cc2c(c(CCO)n1)[C@H](CCO)N(S(=O)(=O)C(C)(C)C)C2`, the compound was classed as inactive.

For the compound `Cc1cccc(-n2c(N)cc(=O)nc2SCC(=O)NC2CCCCC2)c1`, the result was inactive. `O=C(CSc1nnc(-c2cccnc2)n1C1CCCCC1)NC1CCCCC1`: the outcome was inactive. The entry for `COc1ccc(-n2c(Cc3cccn3C)nnc2SCC(=O)Nc2ccccc2)cc1` is “inactive”; for `O=C(Cc1cc(=O)[nH]c(=O)[nH]1)NCC1CCCO1` (stereo unspecified) it is “inactive”; for `COc1ccc(OC)c(NC(=O)CSc2nnc(CCCO)n2-c2ccccc2)c1` it is “inactive”. The entry for `Cc1ccc(-n2c(SCC(=O)NCC3CCCO3)nc3c(c2=O)SCC3)cc1` (stereo unspecified) is “inactive”.
